# The sample as a whole holds a higher share of the strongest signals than the screen did.
# Columns and labels:
# Assay in all cases: glycan array binding signal (z-score within array); higher = stronger binding
# Details in all cases: glycan notation: IUPAC condensed, linker removed
# [1] = molecular target: GalNAc(b1-3)Gal(a1-4)Gal(b1-4)GlcNAc
# Outline: (§1)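 The binding signal is a Z-score computed within each array. Data were drawn from 3228 arrays in the Consortium for Functional Glycomics database, restricted to those with a known protein sequence. Scores were averaged over arrays of the same protein sequence at different concentrations or buffers, and over linkers, and negative values can be taken as non-binding.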
# [2] = molecular target: GalNAc(b1-3)Gal(a1-6)Gal(b1-4)Glc
# Outline: as §1
# [3] = molecular target: Glc(a1-4)Glc(a1-4)Glc(a1-4)Glc
# Outline: as §1
# [4] = molecular target: GlcNAc(a1-4)Gal(b1-4)GlcNAc(b1-3)Gal(b1-4)GlcNAc(b1-3)Gal(b1-4)GlcNAc
# Outline: as §1
# GlcNAc(b1-3)Gal = molecular target: GlcNAc(b1-3)Gal
# Outline: as §1
# GlcNAc(b1-3)Gal(b1-4)Glc = molecular target: GlcNAc(b1-3)Gal(b1-4)Glc
# Outline: as §1
# [5] = molecular target: GlcNAc(b1-3)Gal(b1-4)GlcNAc
# Outline: as §1
# [6] = molecular target: GlcNAc(b1-3)Gal(b1-4)GlcNAc(b1-3)Gal(b1-4)GlcNAc(b1-2)[GlcNAc(b1-3)Gal(b1-4)GlcNAc(b1-3)Gal(b1-4)GlcNAc(b1-6)]Man(a1-6)[GlcNAc(b1-3)Gal(b1-4)GlcNAc(b1-3)Gal(b1-4)GlcNAc(b1-2)Man(a1-3)]Man(b1-4)GlcNAc(b1-4)[Fuc(a1-6)]GlcNAc
# Outline: as §1
# [7] = molecular target: GlcNAc(b1-3)Gal(b1-4)GlcNAc(b1-3)Gal(b1-4)GlcNAc(b1-3)Gal(b1-4)GlcNAc(b1-2)[GlcNAc(b1-3)Gal(b1-4)GlcNAc(b1-3)Gal(b1-4)GlcNAc(b1-3)Gal(b1-4)GlcNAc(b1-6)]Man(a1-6)[GlcNAc(b1-3)Gal(b1-4)GlcNAc(b1-3)Gal(b1-4)GlcNAc(b1-3)Gal(b1-4)GlcNAc(b1-2)Man(a1-3)]Man(b1-4)GlcNAc(b1-4)[Fuc(a1-6)]GlcNAc
# Outline: as §1
# [8] = molecular target: GlcNAc(b1-3)Gal(b1-4)GlcNAc(b1-3)Gal(b1-4)GlcNAc(b1-3)Gal(b1-4)GlcNAc(b1-3)Gal(b1-4)GlcNAc(b1-2)[GlcNAc(b1-3)Gal(b1-4)GlcNAc(b1-3)Gal(b1-4)GlcNAc(b1-3)Gal(b1-4)GlcNAc(b1-3)Gal(b1-4)GlcNAc(b1-6)]Man(a1-6)[GlcNAc(b1-3)Gal(b1-4)GlcNAc(b1-3)Gal(b1-4)GlcNAc(b1-3)Gal(b1-4)GlcNAc(b1-3)Gal(b1-4)GlcNAc(b1-2)Man(a1-3)]Man(b1-4)GlcNAc(b1-4)[Fuc(a1-6)]GlcNAc
# Outline: as §1
# [9] = molecular target: GlcNAc(b1-4)GlcNAc(b1-4)GlcNAc
# Outline: as §1
# [10] = molecular target: GlcNAc(b1-6)Gal(b1-4)GlcNAc
# Outline: as §1
# Kdn(a2-6)Gal(b1-4)GlcNAc = molecular target: Kdn(a2-6)Gal(b1-4)GlcNAc
# Outline: as §1
# [11] = molecular target: Man(a1-2)Man(a1-6)[Man(a1-3)]Man(a1-6)[Man(a1-2)Man(a1-2)Man(a1-3)]Man(b1-4)GlcNAc(b1-4)GlcNAc
# Outline: as §1
# Man(a1-6)Man = molecular target: Man(a1-6)Man
# Outline: as §1
# [12] = molecular target: Neu5Ac(a2-3)Gal(b1-3)GlcNAc(b1-2)Man
# Outline: as §1
# [13] = molecular target: Neu5Ac(a2-3)Gal(b1-3)[GlcNAc(b1-6)]GalNAc
# Outline: as §1
# [14] = molecular target: Neu5Ac(a2-3)Gal(b1-3)[Neu5Ac(a2-6)]GlcNAc(b1-3)[Fuc(a1-3)[Gal(b1-4)]GlcNAc(b1-6)]Gal(b1-4)Glc
# Outline: as §1
# [15] = molecular target: Neu5Ac(a2-3)Gal(b1-3)]Neu5Ac(a2-3)Gal(b1-4)]GlcNAc
# Outline: as §1
# [16] = molecular target: Neu5Ac(a2-3)Gal(b1-4)GlcNAc(b1-3)Gal(b1-4)GlcNAc(b1-3)Gal(b1-4)GlcNAc
# Outline: as §1
# [17] = molecular target: Neu5Ac(a2-3)Gal(b1-4)GlcNAc(b1-3)Gal(b1-4)[Fuc(a1-3)]GlcNAc
# Outline: as §1
# [18] = molecular target: Neu5Ac(a2-3)Gal(b1-4)[Fuc(a1-3)]GlcNAc(b1-3)GalNAc
# Outline: as §1
# [19] = molecular target: Neu5Ac(a2-3)[GalNAc(b1-4)]Gal(b1-4)Glc
# Outline: as §1
# Neu5Ac(a2-6)Gal(b1-4)Glc = molecular target: Neu5Ac(a2-6)Gal(b1-4)Glc
# Outline: as §1
# [20] = molecular target: Neu5Ac(a2-6)Gal(b1-4)GlcNAc
# Outline: as §1
# [21] = molecular target: Neu5Ac(a2-6)Gal(b1-4)GlcNAc(b1-3)Gal(b1-4)GlcNAc
# Outline: as §1
# [22] = molecular target: Neu5Ac(a2-6)Gal(b1-4)GlcNAc(b1-3)Gal(b1-4)GlcNAc(b1-3)Gal(b1-4)GlcNAc(b1-2)Man(a1-3)[Neu5Ac(a2-6)Gal(b1-4)GlcNAc(b1-3)Gal(b1-4)GlcNAc(b1-3)Gal(b1-4)GlcNAc(b1-2)Man(a1-6)]GalNAc
# Outline: as §1
# Neu5Ac(a2-6)GalNAc = molecular target: Neu5Ac(a2-6)GalNAc
# Outline: as §1
# [23] = molecular target: Neu5Ac(a2-8)Neu5Ac(a2-8)Neu5Ac(a2-8)Neu5Ac(a2-3)[GalNAc(b1-4)]Gal(b1-4)Glc
# Outline: as §1
# Neu5Ac(b2-6)GalNAc = molecular target: Neu5Ac(b2-6)GalNAc
# Outline: as §1
# [24] = molecular target: Neu5Gc(a2-3)Gal(b1-4)GlcNAc(b1-3)Gal(b1-4)GlcNAc(b1-2)Man(a1-3)[Neu5Gc(a2-3)Gal(b1-4)GlcNAc(b1-3)Gal(b1-4)GlcNAc(b1-2)Man(a1-6)]Man(b1-4)GlcNAc(b1-4)GlcNAc
# Outline: as §1
# [25] = molecular target: Neu5Gc(a2-8)Neu5Gc(a2-3)Gal(b1-4)GlcNAc
# Outline: as §1
binder,measurement,setting,value
Epa19 (Candida glabrata) (protein) MGSSHHHHHHSSGLVPRGSHMASSKDPTRFPIGCSPQVLKTQPGLAVKLYSYGHPVPGCSYITYQYPDFPRSGYKKERKLADITGVNGKIDIDLKPNDPCRVLTGHLPSNYNYPDTLTYTNFTMILYGYFQPKVTGYHTFNLEADDLLFMNLGAGNAFDCCKAESTLDNFGNYQSYSLWGSDYAKANITVFLVSGVYYPIRLFYVNRDNNAVIDFSFTTEFDKEKVHDFTSYFFSASDGEQCPGSV,glycan array binding signal (z-score),[1],-0.192
same,glycan array binding signal (z-score),[2],-0.525
same,glycan array binding signal (z-score),[3],0.084
same,glycan array binding signal (z-score),[4],-0.551
same,glycan array binding signal (z-score),GlcNAc(b1-3)Gal,-1.24
same,glycan array binding signal (z-score),GlcNAc(b1-3)Gal(b1-4)Glc,-0.077
same,glycan array binding signal (z-score),[5],-0.29
same,glycan array binding signal (z-score),[6],3.06
same,glycan array binding signal (z-score),[7],2.24
same,glycan array binding signal (z-score),[8],2.39
same,glycan array binding signal (z-score),[9],-0.295
same,glycan array binding signal (z-score),[10],0.368
same,glycan array binding signal (z-score),Kdn(a2-6)Gal(b1-4)GlcNAc,-0.099
same,glycan array binding signal (z-score),[11],-0.373
same,glycan array binding signal (z-score),Man(a1-6)Man,0.479
same,glycan array binding signal (z-score),[12],-1.47
same,glycan array binding signal (z-score),[13],-0.681
same,glycan array binding signal (z-score),[14],-0.06
same,glycan array binding signal (z-score),[15],1.09
same,glycan array binding signal (z-score),[16],0.026
same,glycan array binding signal (z-score),[17],-0.678
same,glycan array binding signal (z-score),[18],3.04
same,glycan array binding signal (z-score),[19],0.603
same,glycan array binding signal (z-score),Neu5Ac(a2-6)Gal(b1-4)Glc,-0.768
same,glycan array binding signal (z-score),[20],-0.869
same,glycan array binding signal (z-score),[21],-1.3
same,glycan array binding signal (z-score),[22],3.53
same,glycan array binding signal (z-score),Neu5Ac(a2-6)GalNAc,-0.465
same,glycan array binding signal (z-score),[23],-0.059
same,glycan array binding signal (z-score),Neu5Ac(b2-6)GalNAc,-0.238
same,glycan array binding signal (z-score),[24],-0.264
same,glycan array binding signal (z-score),[25],-0.386
